Shh pathway inh: Hedgehog pathway signaling inhibitors, primary screen, luminescence, Shh-LIGHT2 cells, Gli-luciferase. Shh-LIGHT2 Gli-luciferase reporter, 30 h. inhibition, % (no concentration beside the values). hit rate 2.1% among 22,000. AID 2313, 2010;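 active means mean inhibition across valid replicates above about 65%, limit read from the data; inconclusive means mean under the limit, yet half or more replicates past it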;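 further: pathway switched on by Shh-conditioned medium diluted 1 in 25 in low serum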
PD-1 reversal: activators reversing PD-1 mediated T-cell inhibition, primary screen, luminescence, primary human CD4 T cells, PD-L1 beads; CellTiter-Glo 96 h; activation, % (no concentration beside the values); 29,000 tested, under 10 active; AID 2316, 2010; call rule not given here
MITF inh: inhibitors of MITF, primary screen, MITF inhibitor project, cell-based, luminescence | TRPM1 promoter luciferase, 24 h | inhibition, % (concentration not given with the values) | hit rate 0.28% among 37,000 | AID 2240, 2010; in the data active means inhibition above about 85%; inconclusive means no clear call, values can overlap the other calls; inactive means below about 68%;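 further: human melanocyte line stably carrying TRPM1 promoter luciferase reporter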
NOMO-1 viab: NOMO-1 AML cell viability reduction, primary screen, STK33 inhibitor project, CellTiter-Glo luminescence; inhibition, % (test concentration not listed); AID 2330, 2010; hit rate 7.5% among 37,000; NOMO-1 AML viability, 72 h; in the data active means inhibition above about 80%; inconclusive means no clear call, values can overlap the other calls
Each line names hits and unclear results; the compound was inactive in the other large screens. In the library only some 7.9% were active in any assay of this set; here they are far more common.

COc1ccc(CN(C)C[C@H]2Oc3ccc(NC(=O)Nc4cccc5ccccc45)cc3C(=O)N([C@@H](C)CO)C[C@H]2C)cc1	none
C[C@@H]1CCCCO[C@@H](CN(C)Cc2ccc(C(F)(F)F)cc2)[C@@H](C)CN([C@H](C)CO)C(=O)c2cc(NC(=O)Cc3ccccc3)ccc2O1	NOMO-1 viab 106.4
CC1=NN(C(=O)c2ccc(Cl)cc2)C(C)(C)C1	none (no result: Shh pathway inh)
CC1CCN(CC(O)COc2c(F)cc(Br)cc2F)CC1 (stereo unspecified)	none
C[C@H]1CN([C@@H](C)CO)C(=O)c2cc(NC(=O)CCCCCC(=O)Nc3ccccc3N)ccc2O[C@H]1CN(C)Cc1ccc(-c2ccccc2)cc1	NOMO-1 viab 109.1 (no result: Shh pathway inh)
COc1ccccc1CNC(=O)c1cc(-c2ccccn2)nc2c(Cl)cccc12	NOMO-1 viab 92.1 (no result: Shh pathway inh, PD-1 reversal)
COc1cc([C@@H]2c3cc4c(cc3[C@@H](O[C@@H]3O[C@@H]5CO[C@@H](C)O[C@H]5[C@H](O)[C@H]3O)[C@H]3COC(=O)[C@H]23)OCO4)cc(OC)c1O	NOMO-1 viab 117 (no result: PD-1 reversal)
Cc1cc(C(=O)CSc2nnc3ccccn23)c(C)n1Cc1ccccc1	none (no result: Shh pathway inh, PD-1 reversal)
COc1ccc(CN(C)C[C@H]2Oc3c(NC(=O)Nc4ccc(C(F)(F)F)cc4)cccc3C(=O)N([C@@H](C)CO)C[C@H]2C)cc1	none (no result: PD-1 reversal)
Cc1ccc(S(=O)(=O)c2c(C)nn(C(C)(C)C)c2OC(=O)c2ccccc2Br)cc1	NOMO-1 viab 105 (no result: Shh pathway inh)
C[C@H]1CN([C@@H](C)CO)C(=O)Cc2cc(NS(=O)(=O)c3ccc(Cl)cc3)ccc2O[C@H]1CN(C)Cc1ccc2c(c1)OCO2	none (no result: PD-1 reversal)
COc1ccc(C(=O)Cn2c3ccccc3n3nc(-c4cccs4)nc23)cc1OC	none (no result: Shh pathway inh)
Cc1sc2ncnc(SCC(=O)NCC3CCCO3)c2c1-c1ccc(Cl)cc1 (stereo unspecified)	none (no result: Shh pathway inh)
O=C(CCc1nc(-c2ccccc2Cl)no1)Nc1cccc([N+](=O)[O-])c1	none (no result: Shh pathway inh)
Cc1ccccc1OCC(=O)Nc1cccc(-c2nnc(-c3ccco3)o2)c1	none (no result: Shh pathway inh)
c1coc(-c2nnc(C3CCCCC3)o2)c1	none
CCc1cccc(C)c1NC(=O)CSc1nnc(-c2ccc(OC)cc2)n1C	none (no result: Shh pathway inh)
CC(=O)Nc1ccc(S(=O)(=O)NC2(C(F)(F)F)C(=O)N(c3ccc(C(C)C)cc3)C(C)=C2C(C)=O)cc1 (stereo unspecified)	none (no result: Shh pathway inh, PD-1 reversal)
COc1ccc(CN2C(=O)C(O)(CC(=O)c3ccc4c(c3)CCCC4)c3ccccc32)cc1OC (stereo unspecified)	none (no result: Shh pathway inh)
O=C(c1ccc([N+](=O)[O-])cc1)N(Cc1cc2ccccc2[nH]c1=O)c1ccccc1	none (no result: Shh pathway inh)
C[C@H](CO)N1C[C@H](C)[C@H](CN(C)CC2CCCCC2)Oc2ccc(NS(=O)(=O)c3ccccc3)cc2CC1=O	none (no result: Shh pathway inh, PD-1 reversal)
C[C@H](CO)N1C[C@H](C)[C@@H](CN(C)Cc2ccccc2)Oc2c(NC(=O)Nc3ccccc3)cccc2C1=O	NOMO-1 viab 103
COc1ccc(C)cc1CN1CCC(CNC(=O)Nc2cc(Cl)ccc2C)CC1	NOMO-1 viab 122 (no result: Shh pathway inh)
CN1CCN(c2ncc3c(=S)[nH]c(=S)[nH]c3n2)CC1	none
COc1ccc(NC(=O)c2ccc(OC(C)C(=O)O)cc2)cc1Cl (stereo unspecified)	none (no result: Shh pathway inh, PD-1 reversal)
C[C@@H]1CCCCO[C@H](CN(C)CC2CCCCC2)[C@@H](C)CN([C@H](C)CO)C(=O)c2cc(NC(=O)Nc3ccccc3)ccc2O1	NOMO-1 viab inconclusive (no result: Shh pathway inh, PD-1 reversal)
COc1ccc(N(CN2C(=O)c3ccccc3C2=O)C(=O)c2ccccc2)cc1	none (no result: Shh pathway inh)
COc1ccc(NC(=O)Nc2cccc3c2O[C@H](CN(C)Cc2ccc(C(=O)Nc4ccccc4N)cc2)[C@@H](C)CN([C@@H](C)CO)C3=O)cc1	NOMO-1 viab 128 (no result: Shh pathway inh)
CCCCC/C=C\C/C=C\C/C=C\C/C=C\CCCCCC(=O)O	none (no result: PD-1 reversal)
O=C1C(Nc2ccccc2)=CC(=O)c2ncccc21	Shh pathway inh 94, MITF inh 97, NOMO-1 viab 142
CN[C@H]1CC[C@@H](c2ccc(Cl)c(Cl)c2)c2ccccc21	NOMO-1 viab 107.1 (no result: Shh pathway inh, PD-1 reversal)
Cc1noc(C)c1S(=O)(=O)Nc1ccc2c(c1)C(=O)N([C@H](C)CO)C[C@@H](C)[C@@H](CN(C)Cc1ccc(C(=O)Nc3ccccc3N)cc1)O2	NOMO-1 viab 108 (no result: Shh pathway inh)
C[C@@H]1CN([C@@H](C)CO)C(=O)c2cc(NS(=O)(=O)c3cccs3)ccc2O[C@@H]1CN(C)Cc1ccc(C(=O)Nc2ccccc2N)cc1	NOMO-1 viab 111 (no result: Shh pathway inh)
C[C@@H]1CN([C@H](C)CO)C(=O)Cc2cc(NS(=O)(=O)c3ccc(F)cc3)ccc2O[C@@H]1CN(C)Cc1ccc(Cl)c(Cl)c1	NOMO-1 viab 106 (no result: Shh pathway inh)
C[C@@H]1CCCCO[C@H](CN(C)Cc2ccc(Cl)c(Cl)c2)[C@@H](C)CN([C@H](C)CO)C(=O)c2cc(N(C)C)ccc2O1	NOMO-1 viab 87
CCOC(=O)c1cnc2c(C(F)(F)F)cccc2c1NCCO	none (no result: Shh pathway inh)
C[C@@H]1CCCCO[C@@H](CN(C)Cc2ccc(Cl)c(Cl)c2)[C@@H](C)CN([C@H](C)CO)C(=O)c2cc(NC(=O)Nc3ccccc3)ccc2O1	NOMO-1 viab 103
C[C@H](CO)N1C[C@H](C)[C@H](CN(C)Cc2ccc(Oc3ccccc3)cc2)Oc2c(NS(=O)(=O)c3ccc(F)cc3)cccc2C1=O	NOMO-1 viab 84.3
C/C(CCc1oc2ccccc2c1-c1ccc(C)o1)=N\O	NOMO-1 viab 108 (no result: Shh pathway inh)
C[C@@H]1CN([C@H](C)CO)C(=O)Cc2cc(NS(=O)(=O)c3ccc(Cl)cc3)ccc2O[C@H]1CN(C)CC1CCCCC1	NOMO-1 viab 127
COc1ccc(NC(=O)Nc2ccc3c(c2)C(=O)N([C@H](C)CO)C[C@H](C)[C@@H](CN(C)Cc2ccc(C(F)(F)F)cc2)OCCCC[C@@H](C)O3)cc1	NOMO-1 viab 110.0 (no result: PD-1 reversal)
C[C@@H]1CCCCO[C@@H](CN(C)Cc2ccc(C(=O)O)cc2)[C@@H](C)CN([C@H](C)CO)C(=O)c2cc(NC(=O)Nc3ccc(C(F)(F)F)cc3)ccc2O1	none (no result: Shh pathway inh)
C[C@@H]1CN([C@H](C)CO)C(=O)c2cc(NC(=O)NC3CCCCC3)ccc2O[C@@H]1CN(C)Cc1ccc2c(c1)OCO2	none
COc1ccc(S(=O)(=O)N(C)CC(=O)Nc2cc(Cl)c(Cl)cc2Cl)cc1	none (no result: Shh pathway inh)
C[C@H](CO)N1C[C@H](C)[C@H](CN(C)Cc2ccc3c(c2)OCO3)Oc2ccc(NC(=O)NC3CCCCC3)cc2C1=O	NOMO-1 viab 93.6 (no result: Shh pathway inh)
C[C@@H]1CN([C@H](C)CO)C(=O)c2cc(NC(=O)Nc3cccc4ccccc34)ccc2O[C@@H]1CN(C)Cc1ccc(C(=O)Nc2ccccc2N)cc1	NOMO-1 viab 105 (no result: Shh pathway inh)
C[C@@H]1CN([C@@H](C)CO)C(=O)c2cccc(NC(=O)c3ccc(-c4nccs4)cc3)c2O[C@@H]1CN(C)C(=O)Nc1cccc2ccccc12	Shh pathway inh 66
CC1(C)CC(N=Cc2ccco2)CC(C)(C)N1	none (no result: Shh pathway inh)
C[C@H](CO)N1C[C@H](C)[C@H](CN(C)Cc2ccc(Cl)c(Cl)c2)Oc2c(NC(=O)c3ccc(-c4nccs4)cc3)cccc2C1=O	NOMO-1 viab 108
C[C@@H]1CN([C@@H](C)CO)C(=O)Cc2cc(NS(=O)(=O)c3ccc(Cl)cc3)ccc2O[C@@H]1CN(C)Cc1ccc(Cl)c(Cl)c1	NOMO-1 viab 124
C[C@H](CO)N1C[C@H](C)[C@@H](CN(C)Cc2ccc(C(F)(F)F)cc2)Oc2c(NC(=O)Nc3ccc(C(F)(F)F)cc3)cccc2C1=O	NOMO-1 viab 105

Screening data from PubChem BioAssay.
